Source: the supplement of paper PMC6555819

Tests used:
Assay in all cases: PBM binding z-score (relative to random genomic background probes); higher = stronger binding; sequences stand for … in GC…GCGATTGACAGCGTAGAATGAAGG
[1] = system: PPARg:RXRa DBDmut IVT, anti-RXR (DBD mutation: RXRa K156A/R161A, NR concentration 270 nM, RXRa partner concentration 90 nM)
Method in brief: (§1)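 Binding z-scores take random background probes as their reference. They come from custom Agilent 4×180K protein-binding microarrays incubated 1 h with ligand-free nuclear receptor dimers, with antibodies against each partner (one per run) detecting binding. Scanned fluorescence was regression-normalized.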

[2] = system: PPARg:RXRa IVT, anti-PPARg (NR concentration 270 nM, RXRa partner concentration 90 nM)
Method in brief: as §1

[3] = system: PPARg DBDmut:RXRa IVT, anti-PPARg (DBD mutation: PPARg1 K132A/R137A, NR concentration 270 nM, RXRa partner concentration 90 nM)
Method in brief: as §1

[4] = system: PPARg DBDmut IVT, anti-PPARg (DBD mutation: PPARg1 K132A/R137A, NR concentration 270 nM)
Method in brief: as §1

[5] = system: PPARg homodimer (NR concentration 180 nM)
Method in brief: as §1

[6] = system: PXR:RXRa (NR concentration 270 nM, RXRa partner concentration 90 nM)
Method in brief: as §1

[7] = system: PXR homodimer (NR concentration 270 nM)
Method in brief: as §1

[8] = system: RARa:RXR (NR concentration 270 nM, RXRa partner concentration 90 nM)
Method in brief: as §1

[9] = system: RARa homodimer (NR concentration 270 nM)
Method in brief: as §1

[10] = system: RARb:RXRa (NR concentration 270 nM, RXRa partner concentration 90 nM)
Method in brief: as §1

[11] = system: RARb homodimer (NR concentration 270 nM)
Method in brief: as §1

[12] = system: RARg:RXRa (NR concentration 270 nM, RXRa partner concentration 90 nM)
Method in brief: as §1

[13] = system: RARg homodimer (NR concentration 270 nM)
Method in brief: as §1

[14] = system: RXRa DBDmut IVT, anti-RXR (DBD mutation: RXRa K156A/R161A, NR concentration 90 nM)
Method in brief: as §1

[15] = system: RXRa homodimer (NR concentration 180 nM)
Method in brief: as §1

[16] = system: THRa:RXRa (NR concentration 90 nM, RXRa partner concentration 90 nM)
Method in brief: as §1

[17] = system: THRa homodimer (NR concentration 90 nM)
Method in brief: as §1

[18] = system: VDR homodimer (NR concentration 270 nM)
Method in brief: as §1

Sequence	PBM binding z-score [1]	PBM binding z-score [2]	PBM binding z-score [3]	PBM binding z-score [4]	PBM binding z-score [5]	PBM binding z-score [6]	PBM binding z-score [7]	PBM binding z-score [8]	PBM binding z-score [9]	PBM binding z-score [10]	PBM binding z-score [11]	PBM binding z-score [12]	PBM binding z-score [13]	PBM binding z-score [14]	PBM binding z-score [15]	PBM binding z-score [16]	PBM binding z-score [17]	PBM binding z-score [18]
ATACCATGGTGATCGTGAGGTCGTTGATACTAAC	-0.0684	0.0915	-0.0138	0.737	0.319	1.75	1.17	1.27	-0.088	0.235	1.18	0.425	0.264	0.547	0.893	2.48	1.85	2.87
CCTACTGGGCCATCATGTCATTGATATCAACGTT	4.06	4.28	0.246	0.754	0.785	-0.129	0.119	0.097	-0.0554	0.332	0.671	0.216	0.415	-0.152	-0.104	0.045	0.122	-0.253
AGAACGAGGGCACGCTGAGTTGACAGCAGAGTAG	3.94	3.77	1.38	0.377	0.462	1.46	-0.0837	1.24	-0.654	2.57	1.43	2.35	2.33	1.6	1.73	2.16	-0.174	1.79
CCTGCTAGGTTAATGGTCAGCTAAAGCAGCTCGC	2.01	1.36	-0.242	-0.61	0.222	-0.336	-0.337	0.0339	-0.547	1.26	0.863	0.422	0.563	0.452	0.173	0.215	-0.284	-0.175
TCATATAGGTAAATGCTAGGTGATAGTCCGATCT	4.05	2.45	0.855	0.985	0.409	0.395	0.368	0.797	1.3	0.301	-0.0324	0.496	0.457	1.37	0.854	0.78	0.138	0.168
ATCTCTAGGTAAACATAGTTCAGTGAATGCAAAT	2.31	2.59	0.983	1.45	1.28	1.35	0.955	0.73	1.3	1.01	1.42	0.884	0.928	-0.105	0.495	1.07	0.425	0.447
TTACCAAGGTGAAAGGTCGTTGTTGCACGCCTTG	2.71	4.85	-0.135	0.857	1.39	3.78	0.253	5.2	-0.175	3.09	2.51	3.79	1.79	0.868	5.4	3.45	1.38	1.08
GCTAGCAGGCCATGTGGGTCACTCAATGACGGGC	2.25	3.4	-0.133	-0.744	-0.23	0.289	-0.533	0.567	-0.664	1.26	1.65	0.945	1.05	-0.752	0.909	0.759	-0.59	0.0438
TCTTCTAGGTCAACGATGGTCAGCTAATCTGCTA	7.21	7.26	2.6	3.07	2.69	2.23	0.345	2.8	1.21	4.31	3.76	4.37	5.58	1.9	3.09	3.55	2.17	0.674
TGAATGAGATTAAAGATCAGGGAACGTGGCGTCG	-0.695	-0.415	-1.12	-0.126	-0.076	-0.42	-0.498	-0.467	0.0825	-0.19	-0.824	-0.0861	0.247	-1.09	0.253	-0.316	-0.698	-0.27
CCGACTGGGCCATCAGGTCATTGATATCAACGTT	3.07	3.51	-1.33	-0.437	0.811	1.47	0.46	1.85	-0.257	2.04	2.62	2.06	1.8	0.194	1.38	3.17	2.95	1.67
TCTTGTAGATCAAAGGTTGAGAAAGCCGAAGCCT	2.32	2.51	0.407	-0.0322	-0.0761	0.618	-0.464	1.05	-0.393	0.592	0.0942	0.326	-0.192	0.518	1.08	0.142	-0.747	-0.223
CGAACTAGGGCAAGGACAGTGAATCTCCGCACGC	7	6.14	0.631	-0.116	-0.153	-0.332	-0.43	-0.371	-0.534	1.59	0.945	0.544	1.17	0.123	0.145	1.09	0.786	0.0219
CGTCGAAGGTCAAAGGTCAGTGAAGAGATGACGG	3.46	5.8	1.49	1.99	5.11	7.05	1.1	8.65	2.42	5.92	5.17	8.72	7.78	3.05	9.99	4.58	0.832	2.54
CCTTGCAGGCCAGGGTCACTCAAGCATTTCGCTT	1.64	1.87	-0.933	-1.48	0.75	2.65	-0.433	3.33	-0.43	2.79	2.93	3.21	2.83	0.484	3.43	2.76	1.07	1.18
